Screening results: PubChem BioAssay, National Center for Advancing Translational Sciences (NCATS)
This is a sample that favours compounds with a hit; in the whole collection about 8% have one here.
MARV entry inh – qHTS for inhibitors of binding or entry into cells for Marburg Virus; Marburg virus pseudotyped entry inhibition, cell reporter; hit rate 1.8% among 300,000; Potency, µM (titrated, usually from 37.8 µM), inactives show top-dose activity change, negative = inhibition, usual class: inhibitors; AID 540276, 2011; calls by dose curve; tested in HEK293 cells; further: potency means the concentration at half of the fitted maximal effect; on the % scale 0 is the no-effect control and ±100 the full control effect
HCMV inh – qHTS Assay for inhibitors of the human cytomegalovirus (HCMV); hit rate 4.5% among 410,000; activity change, negative = inhibition, % at 57.5 µM; HFF cells, HCMV-luciferase reporter, 72 h; hits give low values; in the data active means activity change below about -60%; inconclusive means no clear call, values can overlap the other calls; inactive means above about -39%; further: on the % scale 0 is the no-effect control and ±100 the full control effect
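Two-dose cell screen: HFF monolayers treated with compounds and infected with luciferase-expressing HCMV at 1 PFU/cell, 72 h at 37C, then lysed for luciferase measurement.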
HCV inh – qHTS Assay for Inhibitors of Hepatitis C Virus (HCV). Huh7.5.1 HCVcc-Cre infection, luciferase reporter, 44 h. Potency, µM (series often up to 41.8 µM), inactives show top-dose activity change, negative = inhibition, most hits filed as inhibitors. hit rate 3.4% among 340,000. AID 651820, 2012; active means well fitted inhibition curve with a large enough effect; inconclusive means small, poorly fitted or top-dose-only effect, or another doubt; inactive means no such curve, though single readings can be large or run the other way; further: potency means the concentration at half of the fitted maximal effect; on the % scale 0 is the no-effect control and ±100 the full control effect
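Antiviral activity was scored by luciferase reporter output from cells infected with HCVcc-Cre (~0.5 moi) in presence of compound, 44 h infection period, cells seeded 1,000/well 4 h prior.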
SARS PLpro yeast – qHTS of Yeast-based Assay for SARS-CoV PLP; Potency, µM (top dose mostly 32.9 µM), for inactives: at the highest dose activity, positive = growth rescue, actives largely listed as activators; hit rate 0.19% among 330,000; S. cerevisiae expressing SARS-CoV PLpro, growth rescue; calls by dose curve; further: potency means the concentration at half of the fitted maximal effect; 0% is about no effect; nearly all actives have a fitted effect of over 55% in size
FMDV antiviral – High Throughput Screening for Foot and Mouth Disease Virus Antivirals; FMDV antiviral cell-based qHTS; AID 1159524, 2015; hit rate 1.2% among 410,000; Potency, µM (doses to about 57.9 µM), without a hit: at the top dose activity change, negative = inhibition, usual class: inhibitors; calls by dose curve; tested in HEK293T cells; further: read-out not given here; potency means the concentration at half of the fitted maximal effect; on the % scale 0 is the no-effect control and ±100 the full control effect; nearly all actives have a fitted effect of over 45% in size
LASV entry inh – qHTS for Inhibitors of binding or entry into cells for Lassa Virus | Lassa virus pseudotype entry inhibition, cell reporter | Potency, µM (series often up to 37.9 µM), for the others: at the highest dose activity change, negative = inhibition, hits mostly inhibitors | hit rate 1.2% among 300,000; calls by dose curve; tested in HEK293 cells; further: potency means the concentration at half of the fitted maximal effect; on the % scale 0 is the no-effect control and ±100 the full control effect; nearly all actives have a fitted effect of over 50% in size
Active calls of the source: *; ? = inconclusive; . = not tested or not shown; [ ] = remark or other dose.

SMILES	MARV entry inh	HCMV inh	HCV inh	SARS PLpro yeast	FMDV antiviral	LASV entry inh
COc1cc(OC)cc(N(C(=O)C2COc3ccccc3O2)C(C(=O)NC2CCCCC2)c2ccc(O)cc2)c1 (stereo unspecified)	?	-77*	?	3%	0%	?
Cc1cccc(Cn2c(SCc3ccc(C(=O)NC4CCCC4)cc3)nc3cccnc32)c1	.	-26	.	.	-1%	?
COc1cccc(C(=O)NC2CC3CCCC(C2)N3CC(=O)Nc2ccccc2C(F)(F)F)c1 (stereo unspecified)	11µM*	?	6.3µM*	0%	-22%	?
O=C(c1ccc(S(=O)(=O)Nc2ccc(F)cc2)cc1)N1CCN(C(=O)c2ccco2)CC1	?	-69*	-20%	15%	0%	-25%
O=C(Nc1ccc(-c2nc3ccccc3s2)cc1)c1cc(-n2cnnc2)ccc1Cl	?	-82*	4µM*	9%	.	?
COc1ccc2c(c1)c1c(c(=O)n(CCc3ccccc3)c(=O)n1Cc1ccc(Cl)cc1)n2C	.	33	.	.	-13%	?
CN(C)C(=O)N1CCN(c2nc(-c3ccccc3)cs2)CC1	.	53	-12%	-5%	18%	.
Cc1cccn2c(Nc3ccccc3)c(-c3cccs3)nc12	-11%[46.1 µM]	-61*	.	.	-7%	21%[46.1 µM]
Cc1cc(-c2ccnc(-n3ncc(C(=O)NCC4COCCO4)c3C3CC3)n2)c(C)s1 (stereo unspecified)	.	.	.	.	47%	.
O=C(NCc1ccco1)c1ccc([N+](=O)[O-])o1	3%[46.1 µM]	-66*	-27%	2%	-20%	-13%
OCCN1CCN(c2ncnc3scc(-c4ccc(F)cc4)c23)CC1	.	-31	1%	-1%	-10%	.
Cc1ccc(-c2csc3nc(-c4ccncc4)[nH]c(=O)c23)cc1	.	20	5.6µM*	1%	-26%	.
CCOc1ccc(OCCSc2nc(-c3ccccc3)cc(=O)[nH]2)cc1	16%[46.1 µM]	-104*	6%	3%	-13%	-18%
COc1ccc(/C=N/NC(=S)Nc2cc(S(=O)(=O)N3CCOCC3)ccc2N2CCOCC2)cc1O	?	-30	10µM*	14%	?	?
CCn1c(-c2ccccc2F)nc2cc(C(=O)NCc3ccc(C)o3)cc(NC(C)=O)c21	.	.	.	.	7%	.
Cn1c(-c2ccc3ccccc3n2)[n+](C)c2ccccc21	-17%[46.1 µM]	-72*	?	0%	19%	-14%
COc1cccc(N(Cc2nnc3n2CCCCC3)C(=O)Nc2cccc(Cl)c2)c1	.	9	.	.	5%	1%[46.1 µM]
CCOCCCN(C(=O)Cn1nnc(-c2ccc(C)o2)n1)C(C(=O)NC1CCCC1)c1ccc(C)o1 (stereo unspecified)	-18%[46.1 µM]	?	-12%	7%	28%	.
CCc1cc(C(=O)OC)c(NC(=O)CC2SC(=NC)N(C)C2=O)s1 (stereo unspecified)	-10%[46.1 µM]	10	16µM*	1%	5%	13%[46.1 µM]
Cc1ccc(C(=O)Nc2nc(C(C)(C)C)cs2)s1	?	-34	?	-52%	-8%	?
COc1cccc(/C=C(/C(=O)OCC(=O)NCC2CCCO2)c2ccccc2)c1 (stereo unspecified)	-66%[46.1 µM]	-32	-15%	-2%	-5%	4%[46.1 µM]
CC(=O)c1ccc(OCCCC(=O)Nc2cc(S(=O)(=O)N(C)C)ccc2C)cc1	-22%	68	-15%	-2%	5%	-7%
O=C1c2[nH]nc(-c3ccccc3O)c2C(c2ccccc2)N1Cc1ccco1 (stereo unspecified)	?	41	-18%	-11%	-23%	1.5µM*
CC(C)C(=O)N1CCN(c2nc(-c3ccccc3)c3c(c2C#N)CCCC3)CC1	?	?	6.3µM*	-23%	?	?
O=C(Nc1cccc(S(=O)(=O)N2CCCC2)c1)C1CCCN1C(=O)c1cccs1 (stereo unspecified)	.	-36	?	-1%	-1%	.
SMILES	MARV entry inh	HCMV inh	HCV inh	SARS PLpro yeast	FMDV antiviral	LASV entry inh
Fc1ccc(NC(=S)Nc2cccc3ccccc23)cc1F	.	-71*	?	-6%	6%	.
COc1ccc(Nc2ccc3cc(S(=O)(=O)N4CCCC4)ccc3n2)cc1OC	.	-9	.	.	-29%	-20%[46.1 µM]
CCN1[C@@H]2c3cccc(=O)n3C[C@H]1[C@H](CO)[C@H]2C(=O)OC	.	-5	.	.	.	.
CCOC(=O)c1c(NC(C)=O)sc2c1CCC(C=NCCCN(CC)CC)=C2Sc1ccccc1	?	.	7.9µM*	.	?	?
C[C@]12C[C@@](C)(C=C1C=Cc1ccc(F)cc1)C(=O)C[C@H]2c1ccc(F)cc1	5%[14.2 µM]	.	.	.	.	?
COC(=O)c1ccccc1NC(=O)c1cn2c3c(ccc(Cl)c3c1=O)OC(C)C2 (stereo unspecified)	.	0	.	.	-8%	-6%[46.1 µM]
C=CCN1c2ccccc2[C@]23CCC(=O)N(Cc4cc(OC)c(OC)c(OC)c4)C2=NC(C(=O)OC)=C(C(=O)OC)[C@H]13	-7%[14.2 µM]	.	.	.	.	.
O=C(/C=C/c1cccc([N+](=O)[O-])c1)NC(=S)Nc1ccccc1C(=O)O	.	.	.	1%	.	.
COc1ccc(O)c(C(=O)N2CCC3(CC2)c2ccccc2[C@@H](NC(=O)c2ccccn2)[C@@H]3OC)c1	.	.	.	.	21%	.
CC1CC(=O)N(CC(=O)Nc2ccc(Br)cc2)c2ccccc2S1(=O)=O (stereo unspecified)	.	-64*	-4%	?	-22%	.
Cc1cc(F)ccc1S(=O)(=O)N1CCCOC1CNC(=O)C(=O)NCCc1c[nH]c2ccccc12 (stereo unspecified)	?	-36	11µM*	-2%	32µM*	?
Cc1ccc(S(=O)(=O)N2C[C@]3(O)C[C@@H]4C(=O)N(c5ccccc5)C(=O)[C@@H]4C[C@]3(OC(=O)NC3CCCC3)C2)cc1	.	9	.	.	16µM*	.
Cc1ccc(NC(=O)Cn2cnc3sc(C(=O)NCCN(C)C)c(C)c3c2=O)cc1Cl	.	.	10µM*	-5%	.	.
CCCCOC(=O)c1ccc(Nc2ncnc3nc[nH]c23)cc1	13%	82	2%	14%	38%	3%
Cc1oc(=O)c(NC(=O)c2ccccc2)cc1C(=O)c1ccccc1	2%	118	-19%	-29%	-22%	?
c1ccc(CCNc2nc(-c3ccncc3)nc3ccccc23)cc1	?	-71*	13µM*	-1%	?	?
COc1ccc(OC)c(CNCc2c(C(=O)O)n(Cc3cccc(F)c3)c3cc(OC)ccc23)c1	.	11	.	.	38%	6%[46.1 µM]
CCC1CN(C(=O)N2CCC(C(=O)NCCc3ccc(OC)cc3OC)CC2)c2cc(C)ccc2O1 (stereo unspecified)	.	-1	.	.	28µM*	-18%[46.1 µM]
Cn1c(=O)n(C)c2cc(CNC(=O)[C@H]3O[C@@H](n4ccc(=O)[nH]c4=O)[C@H](O)[C@@H]3O)ccc21	.	-9	.	.	51%	.
Cc1ccc(C(=O)NCC(=O)OCc2cccc(Br)c2)cc1	13%	-30	15%	2%	-13%	12%
CCOC(=O)[C@@H](CC(=O)O)N1CCCCC1	2%	.	.	.	.	.
